Cdc25B inh: human M-phase inducer phosphatase 2 inhibition; recombinant Cdc25B, OMFP fluorescence Ex485/Em525; inhibition, %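 (compounds tested at 10 µM final in the well)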; 65,000 compounds, 0.1% hits; in the data active = inhibition above about 50%
BAP1 inh: blocks human BAP1 ubiquitin-AMC hydrolysis. calls only at 20 µM. AID 436. 72,000 compounds, 0.48% hits. Q92560. recombinant BAP1, Ub-AMC hydrolysis fluorescence kinetic; hits give low values;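 active = activity remaining at or below 50% of control, provided the compound also passes the data quality filters; inactive = the rest, including low values that fail the filters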;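 also: 100% = DMSO wells rate and 0% = substrate alone blank rate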
PLAP activator: activators of human placental alkaline phosphatase; P05187; 96,000 compounds, 1.2% hits; activation fold at 20 µM; AID 696; purified PLAP enzyme, luminescent substrate read-out; hits give high values; in the data active = activation fold above about 2
MKP-1 inh: inhibitors of human MKP-1 phosphatase | P28562 | recombinant MKP-1, OMFP hydrolysis fluorescence | inhibition, %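 (compounds tested at a single concentration somewhere between 10 and 100 µM)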 | 65,000 compounds, 0.15% hits;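 active = inhibition above about 50%, limit read from the data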;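 also: 0% = DMSO max control wells and 100% = wells with enzyme stopped by NaOH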
Target sequence (P28562 whole entry, looked up): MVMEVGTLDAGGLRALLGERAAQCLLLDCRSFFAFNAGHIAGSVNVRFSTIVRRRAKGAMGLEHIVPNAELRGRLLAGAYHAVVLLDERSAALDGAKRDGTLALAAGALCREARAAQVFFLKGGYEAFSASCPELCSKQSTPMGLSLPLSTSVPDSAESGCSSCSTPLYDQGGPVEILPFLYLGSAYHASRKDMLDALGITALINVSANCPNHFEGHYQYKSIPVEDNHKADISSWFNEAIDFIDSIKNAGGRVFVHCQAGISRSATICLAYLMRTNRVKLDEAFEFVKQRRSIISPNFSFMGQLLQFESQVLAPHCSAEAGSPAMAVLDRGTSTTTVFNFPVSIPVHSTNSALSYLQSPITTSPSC
HePTP inhibitor: inhibitors of human HePTP phosphatase; inhibition, % at 20 µM; recombinant HePTP phosphatase activity, OD absorbance; 110,000 compounds, 0.64% hits; in the data active = inhibition above about 50%;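 also: plate controls were vehicle for no effect and reference inhibitor for full effect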
An asterisk follows results filed as active; i = inactive; · = no result shown; ! = not active in a repeat. A selection: hits, their analogues and other compounds. The true share with any hit is near 1.4%.

SMILES	Cdc25B inh	BAP1 inh	PLAP activator	MKP-1 inh	HePTP inhibitor
Cc1cccc(NC(=S)NNC(=O)c2ccccc2OC(F)F)c1	·	·	1.4	·	·
CCOCCCN(C(=O)Nc1ccc(CC)cc1)C1CCN(C(C)=O)CC1	-11	i	1.2	8	-11
CCc1c(O)nc(SCC(=O)N2CCCCC2)[nH]c1=O	·	·	·	·	-14
COc1ccc(N(CC(=O)NCCc2ccccc2)S(=O)(=O)c2ccc(C)cc2)cc1OC	·	·	·	·	-12
Cc1cc(C)c(C)c(OCCCCN2CCC(C)CC2)c1	·	·	·	·	4
O=C(/C=C/c1ccccc1)NNC(=O)c1cccnc1	·	·	2*	·	-13
CCOC(=O)C(C(=O)OCC)c1cc(Nc2cccc(C)c2)c2c3c(onc13)-c1ccccc1C2=O	·	·	·	·	-14
CC1(C)OC(=O)C(=Cc2ccc(I)o2)C(=O)O1	·	·	·	·	102*
CCCCn1c(CN2CCN(c3cccc(Cl)c3)CC2)nc2c1c(=O)n(C)c(=O)n2C	2	i	2.1*	25	1
Cc1cc(NC(=O)CSc2nc3ccc(Cl)cc3[nH]2)no1	·	·	2.7*	·	·
CCc1cccc(NC(=O)Cn2cccc2)c1	-15	i	1	3	1
O=C1c2[nH]nc(-c3ccccc3O)c2C(c2ccc(F)cc2)N1Cc1ccco1 (stereo unspecified)	4	i	2.4*	-1	-5
O=C(/C=C/c1ccco1)Nc1ccccc1-c1ccccc1	·	·	·	·	5
Cc1cccc(C)c1NC(=S)NC(=O)c1ccccc1	·	·	·	·	-3
N#C/C(=C/c1ccc([N+](=O)[O-])o1)C(=O)Nc1cccc(Br)c1	·	·	·	·	87*
CCOC(=O)C1=C(C)NC2=C(C(=O)CC(C)(C)C2)C1c1ccc(N2CCOCC2)cc1 (stereo unspecified)	·	·	·	·	-7
COc1ccc(CCNC(=O)COc2cccc(C)c2)cc1	·	·	·	·	6
COc1ccc(N2C(=O)/C(=C/c3ccc(Br)o3)SC2=S)cc1	·	·	·	·	51*
Clc1cccc(Nc2c3c(nc4ncnn24)CCC3)c1	-1	i	2*	0	4
O=C(N/N=C\c1cc(I)ccc1O)c1ccc(Br)cc1	·	·	·	·	103*
Cc1n[nH]c(=S)n1/N=C/c1ccc(-c2ccccc2[N+](=O)[O-])o1	·	·	2*	·	·
CC(=O)N1CCC2(CC1)C(C#N)=C(N)Oc1n[nH]c(CSc3ccc(C)cc3)c12	-1	i	2*	-12	4
Nc1ncnc2nc(SCc3ccc(Cl)cc3Cl)[nH]c12	·	·	2.3*	·	·
COc1ccc(CSC(=N)N)cc1[N+](=O)[O-]	·	·	2.7*	·	·
COC(=O)Nc1ccc(OC)c(OC)c1	-14	i	1.2	-9	-4
SMILES	Cdc25B inh	BAP1 inh	PLAP activator	MKP-1 inh	HePTP inhibitor
CCOc1cc(/C=C2/SC(=S)NC2=O)cc(Cl)c1OCc1ccc(Cl)cc1Cl	·	·	·	·	84*
CN(/C=C/C=C1\CC/C(=C\C=C\N(C)c2ccccc2)C1=O)c1ccccc1	·	·	·	·	98*
COc1ccc(CCNC(=O)C2CCN(Cc3nc(-c4ccccc4C)oc3C)CC2)cc1OC	-21	i	2.1*	5	-12
Cc1cc(-n2[nH]c(C)c(C)c2=O)nc(-c2ccccc2O)n1	11	i	2.5*	-15	4
Cc1cc(-c2ccccc2)c2nncn2n1	-1	i	1.1	-3	78*!
O=C1/C(=C/c2ccccc2)SC(=S)N1c1ccccc1Br	·	·	·	·	-3
COc1cc([N+](=O)[O-])cc(/C=C2\C(=O)NC(=O)N(c3ccc(Cl)cc3)C2=O)c1O	·	·	·	·	6
Cc1cc2nc(C3CCN(Cc4nnnn4Cc4ccccc4)CC3)[nH]c2cc1C	·	·	2.4*	·	·
O=C(O)c1cc(S(=O)(=O)N2CCCCC2)ccc1O	·	·	·	·	1
COCCCNC(=S)NNC(=O)c1ccc2c(c1)OCO2	·	·	2.2*	·	·
CC1=C(C#N)c2nc(N)c(C#N)c(C)c2/C1=C/c1ccc(-c2ccccc2[N+](=O)[O-])o1	·	·	·	·	81*
O=C1N=c2ccccc2=C1c1sc(Nc2ccc(O)cc2)nc1O	·	·	·	·	104*
COC(=O)c1cc(-c2ccc(N)cc2)nc2ccccc12	·	·	·	·	-7
CCCC(=O)Nc1ccc2c(c1)nc(CN1CCCC1)n2C	·	·	0.8	·	·
O=S(=O)(NC(=S)c1ccccc1)c1ccc(I)cc1	·	·	·	·	-26
COc1ccc(NC(=O)NCCCN2CCN(c3cc(C)ccc3C)CC2)cc1	-16	i	2*	-5	8
CC1(C)Oc2c(C(C)(C)C)cc([N+](=O)[O-])c(C(C)(C)C)c2O1	·	·	·	·	5
CCCc1nnc(NC(=O)Nc2ccc(Cl)cc2)s1	·	·	·	·	-22
O=C(/C=C/c1ccco1)Nc1ccc(-c2nc3ccccc3s2)c(O)c1	·	·	·	·	104*
Cc1ccc2nc(C)c3c(c2c1)OC(C)C3 (stereo unspecified)	·	·	·	·	-7
CCC(CC)C1C(C#N)=C(N)Oc2n[nH]c(C)c21 (stereo unspecified)	-18	i	2.1*	-11	16
O=C(c1ccc2c(=O)n(C3CCCC3)c(=S)[nH]c2c1)N1CCN(C2CCCCC2)CC1	-2	i	1.4	52*	-4
S=c1[nH]nc2c3c4c(sc3n3c(=S)[nH]nc3n12)CCC4	·	·	·	·	101*
Nc1c2c3c(c(Cl)ccc3[nH]c1=O)C(=O)c1ccccc1-2	·	·	·	·	103*
CCc1ccc(C(=O)CSc2ncn[nH]2)cc1	-8	i	2.4*	0	3
SMILES	Cdc25B inh	BAP1 inh	PLAP activator	MKP-1 inh	HePTP inhibitor
Cc1ccc(-c2cc(C(=O)N/N=C\c3cnn(C)c3C)c3ccccc3n2)cc1C	·	·	2*	·	·
CC(O)c1cccc(NC(=O)c2nn3c(c2Cl)NC(c2cccs2)CC3C(F)(F)F)c1 (stereo unspecified)	·	·	·	·	-5
CSc1ccccc1NC(=O)CN(C1CCCCC1)S(C)(=O)=O	·	·	2*	·	·
O=C(c1cc2nc(-c3ccc([N+](=O)[O-])cc3)cc(C(F)(F)F)n2n1)N1CCc2ccccc2C1	·	·	·	·	-5
O=C(Nc1ccccc1)NC1(C(=O)NCCCN2CCOCC2)CCCCC1	4	i	1.4	-9	15
COc1ccc(C(=O)c2ccc(Br)c([N+](=O)[O-])c2)cc1	·	·	·	·	-7
CCN1C(=O)/C(=C/c2c(OC)ccc3ccccc23)C(=O)NC1=S	·	·	·	·	-10
CC(=O)Nc1cc(-c2ccc(Cl)cc2)nn1Cc1ccc(Cl)cc1	·	·	·	·	9
O=C(NCc1ccco1)c1ccccc1NS(=O)(=O)c1ccc(Cl)s1	·	·	2.1*	·	·
CCn1c(CSc2nc3ccccc3[nH]2)n[nH]c1=S	-18	i	2.2*	-2	6
Cc1ccc(Nc2c3c(nc4ncnn24)CCC3)cc1	-3	i	1.2	1	6
Cc1cccc(NC(=S)NNC(=O)c2ccco2)c1	·	·	2.1*	·	·
Cc1cc(C)c(C(=O)/C(=C/c2ccc(Cl)cc2)c2ccccc2)c(=O)[nH]1	·	·	·	·	-15
COc1ccccc1OCc1nc2ccccc2[nH]1	5	i	1	-2	7
COc1cc(NC(=O)c2cc3ccccc3o2)c(OC)cc1Cl	-11	i	0.9	7	8
C=CCn1c2ccccc2n2cc(-c3cccs3)nc12	·	·	·	·	2
